Data on eight compounds can be found in PubChem BioAssay (NCI).

Compounds without any hit were thinned out: in the full panel of roughly 83,000, 20% have a hit.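 Step 1: grow cells in 96-well plates. Step 2: add test compound at a single concentration. Step 3: incubate 48 h. Step 4: record percent growth.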 Values without a mark were called inactive. The source made the active and inactive calls. How the source made its calls: active means growth percent below 10; inactive means the rest.

What all share (experiment): NCI-60 one-dose screen, 48 h (100 = growth as untreated, 0 = no growth, -100 = all killed)
What all share (conditions): 10 µM unless noted

Experiment [1] concerns SR leukemia.
For experiment [2], the system named is RPMI-8226 leukemia.
Experiment [3] has as its system OVCAR-8 ovarian.
Experiment [4] has as its system OVCAR-5 ovarian.
Experiment [5] relates to OVCAR-4 ovarian.
Experiment [6] has as its system SK-OV-3 ovarian.
Experiment [7] deals with IGROV1 ovarian.
The subject of experiment [8] is OVCAR-3 ovarian.
Experiment [9] concerns HS 578T breast.
Experiment [10] has as its system NCI/ADR-RES ovarian.
The test system of experiment [11] is T-47D breast.
Experiment [12] relates to BT-549 breast.
Experiment [13] has as its system MDA-MB-435 melanoma.
Experiment [14] has as its system SW-620 colon.
Experiment [15] relates to MCF7 breast.
In experiment [16] the test system is HCT-116 colon.
For experiment [17], the system named is HCC-2998 colon.
The test system of experiment [18] is KM12 colon.

For `Cc1cc(N/N=C/c2nc(-c3ccc(Cl)cc3)oc2C)c2cc(Br)ccc2n1`, the growth is 4.22% (active) in [1]; -15% (active) in [2]; 8.16% (active) in experiment [3]; 96.1% in experiment [4]; -83% (active) in [5]; 104% in experiment [6]. In addition, the growth was 63.3% in experiment [7]; -21.2% (active) in experiment [8]; 78.6% in [9]; 14.7% in [10]; 74.5% in experiment [11]; 94% in [12]. Also, the growth was -38.8% (active) in experiment [13]; -65.4% (active) in experiment [14]; -77.8% (active) in [15]; 4.35% (active) in [16]; 89.9% in experiment [17]; 55.3% in [18].

Consider `COc1cc(OC)c(/C=C/S(=O)(=O)Cc2cnc(OC)c(N)c2)c(OC)c1`, for which the growth in experiment [1] is -6.9% (active); in experiment [2] it was 29.1%; in experiment [3] it was 18.9%; in experiment [4] it was 55.2%; in experiment [5] it was 50.3%; in experiment [6], 11.9%. Moreover, the growth in experiment [7] was 29.4%; in experiment [8], -13.5% (active); in [9] it was 47.5%; in experiment [10] it was 7.65% (active); in experiment [11] it was 15.6%; in [12] it was 8.01% (active). In addition, the growth in experiment [13] is 13.4%; in experiment [14], 22.8%; in [15] it was 11.6%; in experiment [16] it was 3.33% (active); in experiment [17] it was 17.5%; in [18] it was 9.75% (active).

As for `O=c1ccc2cc3ccccc3cc2[nH]1`, the growth in [1] is 82.1%; in experiment [2], 87.4%; in experiment [3], 105%; in experiment [4] it was 82%; in experiment [5], 95.1%; in experiment [6], 102%. Further, the growth in [7] was 98.2%; in [8] it was 87.4%; in [9], 50.9%; in [10], 93%; in [11], 96.9%; in experiment [12], 108%. Further, the growth in [13] is 92.3%; in experiment [14], 97.4%; in [15], 96.6%; in experiment [16] it was 99.2%; in experiment [17], 83.3%; in [18], 101%.

As for `COc1ccc(S(=O)(=O)NCCCNc2cc(-c3c(-c4cccc(OC)c4)nc4sccn34)ccn2)cc1`, the growth in experiment [1] was 43.5%; in experiment [2] it was 13.1%; in experiment [3] it was 38.5%; in experiment [4], 86.3%; in experiment [5] it was 36.4%; in experiment [6], 73.4%. The growth in experiment [7] is 51.8%; in [8], 52.1%; in experiment [9], 62.9%; in experiment [10], 32.5%; in experiment [11], 2.13% (active); in experiment [12], 45.1%. Moreover, the growth in experiment [13] was 44.4%; in experiment [14] it was 63.7%; in experiment [15], 34.5%; in experiment [16] it was 47.3%; in experiment [17] it was 70.7%; in [18], 39.6%.

For `CCCCCCCCCCCCCC(=O)C(C)N` (centres undefined), the growth was -2.57% (active) in experiment [1]; 31.9% in experiment [2]; 89.9% in experiment [3]; 68.7% in [4]; 14.3% in experiment [5]; 72.5% in [6]. Further, the growth in [7] was 53.2%; in experiment [8] it was 73.6%; in [9], 70.6%; in experiment [10], 75.8%; in experiment [11], -30.2% (active); in [12], 66.9%. Moreover, the growth is 78.5% in experiment [13]; 80.4% in [14]; 34% in experiment [15]; 59.2% in [16]; 55.1% in experiment [17]; 22.1% in experiment [18].

Take `CC(C)Oc1nc2c(c(=O)n(C)c(=O)n2C)n1C`: the growth in experiment [1] was 104%; in experiment [2], 105%; in experiment [3], 103%; in [4] it was 106%; in experiment [5], 115%; in experiment [6], 102%. Also, the growth is 102% in [7]; 110% in experiment [8]; 116% in experiment [9]; 98.1% in experiment [10]; 90.3% in [11]; 109% in experiment [12]. Also, the growth in experiment [13] is 105%; in experiment [14], 102%; in experiment [15], 95.2%; in experiment [16], 101%; in experiment [17], 101%; in experiment [18] it was 105%.

As for `COc1ccc(/C=N\NC(=O)c2ccncc2)cc1O`, the growth was 95.7% in experiment [1]; 104% in experiment [2]; 98.5% in [3]; 110% in experiment [4]; 87.8% in experiment [5]; 87.8% in [6]. The growth in experiment [7] was 98.4%; in experiment [8], 104%; in [9], 110%; in experiment [10], 102%; in experiment [11], 87.3%; in experiment [12] it was 98.1%. The growth in experiment [13] was 98.5%; in experiment [14], 107%; in [15] it was 95.7%; in experiment [16], 94.1%; in [17] it was 101%; in experiment [18] it was 94.2%.

Take `COc1cccc(-c2cn3c(ccc4ccccc43)n2)c1`: the growth was 31.9% in [1]; 31.8% in experiment [2]; 45.7% in experiment [3]; 52.7% in [4]; 61.6% in experiment [5]; 45.7% in [6]. The growth was 41.2% in experiment [7]; 16.7% in [8]; 21.6% in experiment [9]; 15% in experiment [10]; 46.1% in experiment [11]; 37.8% in [12]. The growth in experiment [13] is -25.6% (active); in [14], 26.2%; in experiment [15], 17.4%; in experiment [16] it was 40.6%; in experiment [17], 68.8%; in experiment [18] it was 34.6%.
